# Test results as given in PubChem BioAssay (EPA / NIEHS).
# “And” between values parts separate entries of the source, which are not always exact repeats. Equal entries are not always repeated. Inconclusive results are not listed. The source made the active and inactive calls. The calls were made as follows, unless noted: active = hit-call score of the fitted dose curve at least 0.9, where 1 is the maximum; inactive = score below 0.9.
# Experiments:
# [1] = CCTE_Shafer_MEA_acute_LDH: CCTE's Lactate Dehydrogenase Assay for Cytotoxicity in the Neural Acute Assay, Shafer Lab (AID 2284086; active = hit-call score of the fitted dose curve at least 0.9, where 1 is the maximum;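 also: active means LDH release rises above DMSO vehicle level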)
# Summary of the method: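 Rat cortical neurons cultured on microelectrode arrays; baseline 40-min recording, compound added, second 40-min recording; medium then sampled for released LDH (colorimetric kit, 490 nm). DMSO = negative control.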
# [2] = CCTE_Shafer_MEA_dev_mutual_information_norm: CCTE's Neural Network Formation Assay for Mutual Information Normalization, Shafer Lab (AID 2284091);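 as to AC50: mutual information between electrodes summarised as area under curve across four recording days; potency is for a decrease in mutual information relative to DMSO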
# Summary of the method: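 Developing rat cortical networks on 16-electrode MEA wells are treated throughout formation (DIV 0–12). Shared electrode information is recorded four times, converted to area-under-curve, and fitted for decreases against DMSO vehicle.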
# [3] = CCTE_Shafer_MEA_dev_correlation_coefficient_mean: CCTE's Neural Network Formation Assay for Mean Correlation Coefficient, Shafer Lab (AID 2284093);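 also: well mean pairwise spike train correlation integrated as AUC over recording days 5 to 12; potency fitted for loss of correlation relative to DMSO vehicle wells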
# Summary of the method: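 Read-out: well-mean correlation coefficient of spike trains between electrode pairs, collapsed over four recording days as trapezoidal area-under-the-curve. Developing rat cortical neuron networks grown on MEAs received test chemical continuously from plating.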
# [4] = UKN2_HCS_IMR90_neural_migration: University of Konstanz (UKN) Leist Lab Neural Crest Cell Migration Assay in human induced IMR90 Pluripotent Stem Cells (UKN2) (AID 2284204); conditions: actives raise or lower the signal
# Summary of the method: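 Migration of human IMR90-derived neural crest cells into a stopper-defined gap is imaged after 24 h chemical treatment. Activity is fitted bidirectionally relative to DMSO.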
# [5] = IUF_NPC1b_proliferation_BrdU_72hr: Leibniz Research Institute for Environmental Medicine (IUF) 72-hour Neural Progenitor Cell Bromodeoxyuridine (BrdU) Proliferation Assay (NPC1b) (AID 2284207)
# Summary of the method: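 Proliferation of primary human neural progenitor cells: 72 h compound treatment at 37C, 5% CO2, pH 7.2-7.6, in EGF/FGF-containing medium. Readout is BrdU uptake (last 16 h) by chemiluminescent ELISA, normalised to DMSO.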
# [6] = IUF_NPC1a_proliferation_area_72hr: Leibniz Research Institute for Environmental Medicine (IUF) 72-hour Neural Progenitor Cell Proliferation Area Assay (NPC1a) (AID 2284208)
# Summary of the method: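 Single 0.25–0.35 mm human fetal neural progenitor spheres in proliferation medium with EGF and FGF, exposed 72 h from plating without renewal at 37C, pH 7.2-7.6. Sphere area growth measured by automated phase-contrast imaging, relative to DMSO.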
# [7] = IUF_NPC1_viability_72hr: Viability Assessment at 72 hours in the Leibniz Research Institute for Environmental Medicine (IUF) Neural Progenitor Cell Proliferation Assay (NPC1) (AID 2284209)
# Summary of the method: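 hNPC spheres, 1/well, EGF+FGF medium, 37C/5% CO2; dosed day 0, 72 h, no re-dosing. Resazurin reduction (alamar blue) fluorescence; DMSO = negative control/baseline; growth-factor-free wells as positive control.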
# [8] = CCTE_Mundy_HCI_Cortical_Synap_Neur_Matur_NeuriteSpotCountPerNeuriteLength: CCTE's Synaptogenesis and Neurite Maturation Assay in rat cortical cells for Neurite Spot Count per Neurite Length, Mundy Lab (AID 2284210)
# Summary of the method: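 Primary rat cortical neurons, compound exposure DIV 7–12, 288.33 h endpoint. Hoechst, anti-MAP2 and anti-synaptophysin labelling; neurite-associated puncta per neurite length scored by automated imaging relative to DMSO controls.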
# [9] = CCTE_Mundy_HCI_Cortical_Synap_Neur_Matur_BPCount: CCTE's Synaptogenesis and Neurite Maturation Assay in rat cortical cells for Branch Point Count, Mundy Lab (AID 2284211)
# Summary of the method: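 Rat primary cortical cultures, AraC added DIV 5; chemicals dosed DIV 7 through DIV 12. Fixed cells stained for MAP2, synaptophysin and Hoechst; neurite branch points counted by automated high-content imaging, fitted relative to DMSO.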
# [10] = UKN4_HCS_LUHMES_neurite_outgrowth: University of Konstanz (UKN) Leist Lab Neurite Outgrowth Assay in human LUHMES cells (UKN4) (AID 2284206); conditions: actives raise or lower the signal
# Summary of the method: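 Day 0 switch to differentiation medium; day 2 replate (30000 cells/well) without cAMP and GDNF; compounds added 30 min–2 h later. At 23.5 h, 30 min calcein-AM/H-33342 live stain, then imaging.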
compound,measurement,setting,value
CCCCCCCCn1sccc1=O,outcome,[1],inactive
Cc1ccc(N)c(N)c1,outcome,[1],inactive
COC(=O)Nc1nc2ccccc2[nH]1,AC50,[2],5.19 µM (active)
same,AC50,[3],5110 nM (active)
same,outcome,[4],inactive
same,AC50,[5],18.4 µM (active)
same,outcome,[6],inactive
same,outcome,[7],inactive
same,outcome,[8],inactive
same,AC50,[9],4.14 µM (active)
CCC[CH2][Sn]([Cl])([CH2]CCC)[CH2]CCC,AC50,[1],29.7 µM (active) and 15 µM (active)
same,AC50,[2],0.0231 µM (active)
same,AC50,[3],77.2 nM (active)
same,AC50,[4],195 nM (active)
same,AC50,[10],119 nM (active)
same,AC50,[5],0.112 µM (active)
same,AC50,[6],673 nM (active)
same,AC50,[7],535 nM (active)
same,AC50,[8],37.5 nM (active)
same,AC50,[9],0.0481 µM (active)
O=C(Oc1ccc(Br)cc1)N1CCN2CCC1CC2,outcome,[1],inactive
[Cl-].[Cl-].[Hg+2],AC50,[1],30.6 µM (active)
same,outcome,[2],inactive
same,AC50,[3],660 nM (active)
CC(C)(OOC(C)(C)c1ccccc1)c1ccccc1,outcome,[1],inactive
